Compounds without any hit were thinned out: in the full panel of roughly 83,000, 20% have a hit.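 Cells were grown in 96-well plates and exposed to the test compound at a single concentration for 48 hours; results are reported as percent growth, with values below 10 considered active.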 A number with no mark means an inactive call. Calls of active or inactive are those of the source.
Experiments:
Assay in all cases: NCI-60 one-dose screen, 48 h (100 = growth as untreated, 0 = no growth, -100 = all killed)
Settings in all cases: 10 µM unless noted
DU-145 prostate = test system: DU-145 prostate
K-562 leukemia = test system: K-562 leukemia
MALME-3M melanoma = test system: MALME-3M melanoma
MDA-MB-231 breast = test system: MDA-MB-231 breast
RXF 393 renal = test system: RXF 393 renal
SF-268 CNS = test system: SF-268 CNS
SF-295 CNS = test system: SF-295 CNS
SF-539 CNS = test system: SF-539 CNS
UACC-257 melanoma = test system: UACC-257 melanoma
M14 melanoma = test system: M14 melanoma
HCT-15 colon = test system: HCT-15 colon
HT29 colon = test system: HT29 colon
SNB-75 CNS = test system: SNB-75 CNS
U251 CNS = test system: U251 CNS
PC-3 prostate = test system: PC-3 prostate
SK-MEL-5 melanoma = test system: SK-MEL-5 melanoma
UACC-62 melanoma = test system: UACC-62 melanoma
LOX IMVI melanoma = test system: LOX IMVI melanoma
SK-MEL-28 melanoma = test system: SK-MEL-28 melanoma
SNB-19 CNS = test system: SNB-19 CNS

| Compound | growth (DU-145 prostate) | growth (K-562 leukemia) | growth (MALME-3M melanoma) | growth (MDA-MB-231 breast) | growth (RXF 393 renal) | growth (SF-268 CNS) | growth (SF-295 CNS) | growth (SF-539 CNS) | growth (UACC-257 melanoma) | growth (M14 melanoma) | growth (HCT-15 colon) | growth (HT29 colon) | growth (SNB-75 CNS) | growth (U251 CNS) | growth (PC-3 prostate) | growth (SK-MEL-5 melanoma) | growth (UACC-62 melanoma) | growth (LOX IMVI melanoma) | growth (SK-MEL-28 melanoma) | growth (SNB-19 CNS) [%] |
| --- | --- | --- | --- | --- | --- | --- | --- | --- | --- | --- | --- | --- | --- | --- | --- | --- | --- | --- | --- | --- |
| Cc1ccc(-c2cc3c(cc2O)C2CCCCC2(N2CCOCC2)O3)cc1 (configuration not stated) | 106% | 89.1% | 101% | 114% | 90.6% | 97.2% | 103% | 105% | 102% | 92.5% | 101% | 105% | 75.4% | 98.6% | 75.3% | 99.1% | 71.2% | 87.1% | 111% | – |
| Cc1ccc(S(=O)(=O)Oc2cc(OS(=O)(=O)c3ccc(C)cc3)cc(OS(=O)(=O)c3ccc(C)cc3)c2)cc1 | 108% | 94.4% | 133% | 92.2% | 99.6% | 99% | 86.9% | 95% | 104% | 108% | 98.1% | 98.7% | 95.4% | 108% | 86.9% | 94.4% | 86.1% | 98.1% | 112% | – |
| N#C/C(=C\c1ccc(-c2ccccc2F)o1)c1nc(-c2ccco2)cs1 | 101% | 82.8% | 96% | 85.8% | 109% | 101% | 98.6% | 98.1% | 99.7% | 94.8% | 62.1% | 95.5% | 60.7% | 101% | – | 84.7% | 83.9% | 93.7% | 104% | 95.2 |
| CCN(CC)S(=O)(=O)c1cccc(-c2ccc3c(NC(=O)C4CC4)n[nH]c3c2)c1 | 25.4% [6.25 µM] | 9.65% [6.25 µM] (active) | 21.1% [6.25 µM] | 38.5% [6.25 µM] | -11.7% [6.25 µM] (active) | 35.8% [6.25 µM] | 5.94% [6.25 µM] (active) | -2.68% [6.25 µM] (active) | 21.5% [6.25 µM] | 8.28% [6.25 µM] (active) | 23.5% [6.25 µM] | 3.07% [6.25 µM] (active) | -7.53% [6.25 µM] (active) | 12.1% [6.25 µM] | 16.9% [6.25 µM] | -37.2% [6.25 µM] (active) | 28.7% [6.25 µM] | 10.5% [6.25 µM] | – | – |
| COc1cccc(-c2nc3sccn3c2-c2ccnc(NCCNS(=O)(=O)c3cccc(Cl)c3)c2)c1 | 44.1% | 25.3% | 63.2% | 68.3% | 47.5% | 42.7% | 33.8% | 72.6% | 58% | 48.4% | 37.8% | 45.7% | 36.6% | 58.8% | 20.2% | 20.2% | 12.1% | 46.7% | 68.4% | – |
| NC(=O)c1ccc[n+]([C@@H]2O[C@H](COP(=O)([O-])OP(=O)(O)OC[C@H]3O[C@@H](n4cnc5c(N)ncnc54)[C@H](O)[C@@H]3O)[C@@H](O)[C@H]2O)c1 | 105% | 109% | 115% | 98% | 125% | 104% | 108% | 90.3% | 108% | 104% | 97.3% | 106% | 104% | 99.5% | 114% | 112% | 119% | 92.9% | – | – |
| COc1ccccc1CNCCCN1C(=O)c2ccc3c4c(ccc(c24)C1=O)C(=O)N(CCCNCCCCN)C3=O | -71.1% (active) | 3.21% (active) | -80.7% (active) | 9.4% (active) | -80.9% (active) | 0.101% (active) | 0.192% (active) | -75.3% (active) | -71.8% (active) | -80.2% (active) | 12.7% | -23.9% (active) | -95.3% (active) | -67.4% (active) | -11.8% (active) | -98.3% (active) | -60.1% (active) | -16.3% (active) | -94.1% (active) | – |
| N#Cc1c(-c2ccccc2)cc(-c2ccc(Nc3nc(Nc4ccc(F)cc4)nc(Nc4ccc(F)cc4)n3)cc2)nc1N | 106% | 88.8% | 80.6% | 73.2% | 53.6% | 96.1% | 65% | 94.5% | 104% | 108% | 100% | 94.1% | 87.1% | 92% | 75.8% | 92% | 98.6% | 95.5% | 90.1% | – |
| CC/C=C1/C(=O)C=C[C@@H]1C/C=C\CCCC(=O)O | 98.3% | 25.1% | 101% | 79.4% | 110% | 92.4% | 101% | 101% | 73.9% | 77.5% | 72.8% | 78.9% | 105% | 64.9% | – | 81.5% | 30.7% | 19.9% | 96.9% | 92.1 |
| COc1ccc2[nH]c(O)c(/C=c3/cc4c(c(-c5ccc(F)c(OC)c5)n3)=Nc3ccccc3-4)c2c1 | 30.3% | 0.38% (active) | -55.6% (active) | -47.5% (active) | -75.2% (active) | 30.3% | 104% | 64.3% | 103% | -8.58% (active) | -24% (active) | -78.5% (active) | 92.1% | -70.1% (active) | 68.7% | 57.2% | 79.8% | -17.2% (active) | -51.2% (active) | – |
| Cc1cccc(-c2nc(N(C)c3ccc4ncsc4c3)c3ccccc3n2)n1 | 94.1% | 21.6% | 79.5% | 63.6% | 84.3% | 94.1% | 77% | 92.1% | 76.1% | 54.1% | 51.5% | 50.1% | 94% | 82.2% | 45.5% | 22.4% | 50.4% | 77.5% | 72% | – |
| CCN1CCN(c2nc(C)cc(NCc3cc(Nc4ccnc5cc(Cl)ccc45)ccc3F)n2)CC1 | 38% | -38.3% (active) | -69% (active) | -31.1% (active) | -10.8% (active) | 16.6% | -55% (active) | -81% (active) | -57.7% (active) | -83.7% (active) | -24.2% (active) | -12.6% (active) | -34.7% (active) | -27.2% (active) | 19.5% | -96.4% (active) | -49.8% (active) | -81.5% (active) | -80.3% (active) | – |
| Cc1ccc(C(=O)CSc2nc(-c3ccc(Br)cc3)c(C#N)c(=O)[nH]2)cc1 | 104% | 53.3% | 93% | 96.4% | 99.1% | 97.5% | 106% | 94.8% | 98.7% | 92.7% | 105% | 93.9% | 64.5% | 105% | 90.9% | 97.2% | 97.1% | 98% | 101% | – |
| CN(C)c1ccc(-c2cc(-c3ccc(Nc4nc(Nc5ccc(Cl)cc5)nc(Nc5ccc(Cl)cc5)n4)cc3)no2)cc1 | 47.7% | 24.8% | 54% | 35.6% | -42.1% (active) | 45% | -16.8% (active) | 46.1% | 65.7% | 61.6% | 39% | 33.9% | 19.6% | 27.4% | 6.65% (active) | 34.5% | 66.2% | 29% | 31.3% | – |
| COc1ccc2cc(-c3cc(OC)c(OC)c(OC)c3)c(=O)oc2c1 | 101% | 27.7% | 65.1% | 60.8% | 84.9% | 89.7% | 71.4% | 80.2% | 54.9% | 38.6% | 50% | 44.3% | 65% | 70.7% | 69.2% | 79.5% | 42% | 73.5% | 78.5% | – |
| CCOC(=O)c1csc(NC(=O)COc2cccc(/C=C3\Oc4cc(OC)ccc4C3=O)c2)n1 | 102% | 52.1% | 109% | 67.9% | 114% | 109% | 121% | 106% | 91.7% | 111% | 79.2% | 101% | 78.4% | 79.2% | 78.3% | 98.5% | 79% | 66.7% | 119% | – |

— PubChem BioAssay (NCI)
